Assay results as given in PubChem BioAssay AID1159580 (chemical genetic matrix, 2015).
Screen size: about 5,500 compounds; about 2,000 (36%) were called active. Another 18% or so got no clear call; they are omitted. No stated cut-off is given here; in the data, active means normalized growth mostly below about 0.91 (no sharp cut-off); inconclusive means no clear call, values can overlap the other calls; inactive means mostly above about 0.92. Some of the results follow.

Experiment: chemical genetic growth profiling, strain panel (AID 1159580);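 further: tested at 20 µM; growth read once vehicle control cultures reached saturation at 30 °C; 1 = growth at the plate median or of vehicle wells; lower values mean less growth of the strain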
Conditions: growth OD

Measured: normalized growth

CCN1CCCC(OC(=O)C(c2ccccc2)c2ccccc2)C1 (centres undefined)
inactive: S. cerevisiae deletion strains, locus YJR075W, strain HOC1, active compounds read low 1 | S. cerevisiae deletion strains, locus YKL009W, strain mrt4, active compounds read low 1.02 | S. cerevisiae deletion strains, locus YKL068W, active compounds read low 0.999 | S. cerevisiae deletion strains, locus YKL085W, strain MDH1 (second series), active compounds read low 1.01 | S. cerevisiae deletion strains, locus YKL085W, strain MDH1, active compounds read low 1.01 | S. cerevisiae deletion strains, locus YKL160W, strain elf1, active compounds read low 0.983 | S. cerevisiae deletion strains, locus YKL190W, strain CNB1, active compounds read low 1.01 | S. cerevisiae deletion strains, locus YKR001C, strain vps1, active compounds read low 1.02 | S. cerevisiae deletion strains, locus YKR026C, strain gcn3, active compounds read low 0.996 | S. cerevisiae deletion strains, locus YKR091W, strain srl3, active compounds read low 0.992 | S. cerevisiae deletion strains, locus YLL001W, strain dnm1, active compounds read low 0.971 | S. cerevisiae deletion strains, locus YLL026W, active compounds read low 0.992 | S. cerevisiae deletion strains, locus YLL041C, strain sdh2, active compounds read low 0.987 | S. cerevisiae deletion strains, locus YLR027C, strain aat2, active compounds read low 0.983 | S. cerevisiae deletion strains, locus YLR039C, strain RIC1, active compounds read low 1.07 | S. cerevisiae deletion strains, locus YLR058C, strain SHM2, active compounds read low 1.01 | S. cerevisiae deletion strains, locus YLR102C, strain apc9, active compounds read low 1.01 | S. cerevisiae deletion strains, locus YLR113W, strain HOG1, active compounds read low 0.958 | S. cerevisiae deletion strains, locus YLR221C, strain rsa3, active compounds read low 0.991 | S. cerevisiae deletion strains, locus YLR258W, strain gsy2, active compounds read low 0.977 | S. cerevisiae deletion strains, locus YLR262C, strain YPT6 (second series), active compounds read low 1.02 | S. cerevisiae deletion strains, locus YLR262C, strain YPT6, active compounds read low 1.08 | S. cerevisiae deletion strains, locus YLR268W, strain sec22, active compounds read low 1.01 | S. cerevisiae deletion strains, locus YLR320W, strain mms22, active compounds read low 0.982 | S. cerevisiae deletion strains, locus YLR330W, strain CHS5, active compounds read low 1.02 | S. cerevisiae deletion strains, locus YLR342W, strain FKS1 (second series), active compounds read low 1.01 | S. cerevisiae deletion strains, locus YLR342W, strain FKS1, active compounds read low 0.985 | S. cerevisiae deletion strains, locus YLR357W, strain rsc2, active compounds read low 0.933 | S. cerevisiae deletion strains, locus YLR370C, strain arc18, active compounds read low 0.994 | S. cerevisiae deletion strains, locus YLR371W, strain rom2, active compounds read low 1.01 | S. cerevisiae deletion strains, locus YLR384C, strain iki3, active compounds read low 0.983 | S. cerevisiae deletion strains, locus YLR418C, strain cdc73, active compounds read low 0.998 | S. cerevisiae deletion strains, locus YML016C, strain PPZ1, active compounds read low 1 | S. cerevisiae deletion strains, locus YML032C, strain rad52, active compounds read low 1.01 | S. cerevisiae deletion strains, locus YML120C, strain ndi1, active compounds read low 0.961 | S. cerevisiae deletion strains, locus YML124C, strain tub3, active compounds read low 1 | S. cerevisiae deletion strains, locus YMR058W, strain fet3, active compounds read low 0.982 | S. cerevisiae deletion strains, locus YMR078C, strain ctf18, active compounds read low 1 | S. cerevisiae deletion strains, locus YMR125W, strain sto1, active compounds read low 0.977 | S. cerevisiae deletion strains, locus YMR129W, active compounds read low 0.969 | S. cerevisiae deletion strains, locus YMR205C, strain PFK2, active compounds read low 0.984 | S. cerevisiae deletion strains, locus YMR223W, strain ubp8, active compounds read low 1.01 | S. cerevisiae deletion strains, locus YMR231W, strain pep5, active compounds read low 0.998 | S. cerevisiae deletion strains, locus YMR307W, strain GAS1, active compounds read low 1.09 | S. cerevisiae deletion strains, locus YNL067W, strain RPL9B, active compounds read low 1.01 | S. cerevisiae deletion strains, locus YNL071W, strain lat1, active compounds read low 0.973 | S. cerevisiae deletion strains, locus YNL153C, strain GIM3, active compounds read low 0.992 | S. cerevisiae deletion strains, locus YNL183C, strain NPR1, active compounds read low 0.943 | S. cerevisiae deletion strains, locus YNL209W, strain ssb2, active compounds read low 1.01 | S. cerevisiae deletion strains, locus YNL233W, strain BNI4, active compounds read low 1.01 | S. cerevisiae deletion strains, locus YNL248C, strain rpa49, active compounds read low 0.989 | S. cerevisiae deletion strains, locus YNL250W, strain rad50, active compounds read low 1 | S. cerevisiae deletion strains, locus YNL271C, strain bni1, active compounds read low 1.01 | S. cerevisiae deletion strains, locus YNL298W, strain CLA4, active compounds read low 1.01 | S. cerevisiae deletion strains, locus YNL307C, strain MCK1, active compounds read low 1.01 | S. cerevisiae deletion strains, locus YNL322C, strain KRE1 (second series), active compounds read low 0.992 | S. cerevisiae deletion strains, locus YNL322C, strain KRE1, active compounds read low 1.01 | S. cerevisiae deletion strains, locus YNR049C, strain mso1, active compounds read low 0.981 | S. cerevisiae deletion strains, locus YNR052C, strain pop2, active compounds read low 1.02 | S. cerevisiae deletion strains, locus YOL006C, strain TOP1, active compounds read low 0.982 | S. cerevisiae deletion strains, locus YOL012C, strain htz1 1.06 | S. cerevisiae deletion strains, locus YOL147C, strain pex11, active compounds read low 1 | S. cerevisiae deletion strains, locus YOR001W, strain rrp6, active compounds read low 0.973 | S. cerevisiae deletion strains, locus YOR061W, strain CKA2, active compounds read low 1.01 | S. cerevisiae deletion strains, locus YOR069W, strain VPS5, active compounds read low 1.01 | S. cerevisiae deletion strains, locus YOR070C, strain gyp1, active compounds read low 0.998 | S. cerevisiae deletion strains, locus YOR080W, strain dia2, active compounds read low 0.975 | S. cerevisiae deletion strains, locus YOR083W, strain WHI5, active compounds read low 0.98 | S. cerevisiae deletion strains, locus YOR106W, strain vam3, active compounds read low 0.988 | S. cerevisiae deletion strains, locus YOR136W, strain idh2, active compounds read low 1 | S. cerevisiae deletion strains, locus YOR144C, strain elg1, active compounds read low 0.996 | S. cerevisiae deletion strains, locus YOR184W, strain ser1, active compounds read low 1.04 | S. cerevisiae deletion strains, locus YOR231W, strain MKK1, active compounds read low 0.983 | S. cerevisiae deletion strains, locus YOR265W, strain rbl2, active compounds read low 0.995 | S. cerevisiae deletion strains, locus YOR270C, strain vph1, active compounds read low 0.987 | S. cerevisiae deletion strains, locus YOR290C, strain snf2, active compounds read low 0.98 | S. cerevisiae deletion strains, locus YOR316C, strain cot1, active compounds read low 1.01 | S. cerevisiae deletion strains, locus YPL051W, strain arl3, active compounds read low 0.988 | S. cerevisiae deletion strains, locus YPL055C, strain LGE1, active compounds read low 0.996 | S. cerevisiae deletion strains, locus YPL078C, strain atp4, active compounds read low 0.974 | S. cerevisiae deletion strains, locus YPL106C, strain sse1, active compounds read low 0.97 | S. cerevisiae deletion strains, locus YPL240C, strain hsp82, active compounds read low 0.991 | S. cerevisiae deletion strains, locus YPL256C, strain CLN2, active compounds read low 0.979 | S. cerevisiae deletion strains, locus YPR119W, strain clb2, active compounds read low 1.01 | S. cerevisiae deletion strains, locus YPR141C, strain kar3, active compounds read low 1 | S. cerevisiae deletion strains, locus YPR163C, strain tif3, active compounds read low 1 | S. cerevisiae deletion strains, locus YPR167C, strain met16, active compounds read low 1.01 | S. cerevisiae deletion strains, strain wtn01, active compounds read low 1 | S. cerevisiae strains, strain wild type, active compounds read low 1.01
